Measurements taken from the supplement of paper PMC4466140.

How the values were obtained:
Assay in all cases: SPOT peptide array binding signal intensity (averaged, normalized) (arbitrary units (background-subtracted, floor 0; scale differs between SH3 domains)); higher = stronger binding of the SH3 domain to the peptide
[1] = target: AgAbp1
Method: (§1)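 GST-tagged SH3 domains from S. cerevisiae (Sc), A. gossypii (Ag), C. albicans (Ca) and S. pombe (Sp) were incubated at 10 ug/ml overnight at 4 C on cellulose SPOT membranes carrying 292 synthetic 15-mer peptides mined from the S. cerevisiae proteome (cysteines replaced by serines). Binding was detected with anti-GST antibody, HRP secondary and chemiluminescence, quantified with Genespotter, and reported as normalized spot intensities averaged over biological replicates.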

[2] = target: AgBbc1
Method: as §1

[3] = target: AgBem1-D1
Method: as §1

[4] = target: AgBzz1-D1
Method: as §1

[5] = target: AgBzz1-D2
Method: as §1

[6] = target: AgCyk3
Method: as §1

[7] = target: AgFus1
Method: as §1

[8] = target: AgHof1
Method: as §1

[9] = target: AgHse1
Method: as §1

[10] = target: AgLsb1
Method: as §1

[11] = target: AgLsb4
Method: as §1

[12] = target: AgMyo5
Method: as §1

[13] = target: AgNbp2
Method: as §1

[14] = target: AgRvs167
Method: as §1

[15] = target: AgSho1
Method: as §1

[16] = target: AgSla1-D1-D2
Method: as §1

[17] = target: AgSla1-D3
Method: as §1

[18] = target: CaAbp1-D1
Method: as §1

[19] = target: CaAbp1-D2
Method: as §1

[20] = target: CaBbc1
Method: as §1

[21] = target: CaBem1-D1
Method: as §1

[22] = target: CaBzz1-D1
Method: as §1

[23] = target: CaBzz1-D2
Method: as §1

[24] = target: CaCyk3
Method: as §1

[25] = target: CaFus1
Method: as §1

[26] = target: CaHof1
Method: as §1

[27] = target: CaHse1
Method: as §1

[28] = target: CaLsb1
Method: as §1

[29] = target: CaLsb4
Method: as §1

[30] = target: CaMyo5
Method: as §1

[31] = target: CaNbp2
Method: as §1

[32] = target: CaRvs167
Method: as §1

[33] = target: CaRvs167-3
Method: as §1

[34] = target: CaSho1
Method: as §1

[35] = target: CaSla1-D1-D2
Method: as §1

[36] = target: CaSla1-D3
Method: as §1

[37] = target: ScAbp1
Method: as §1

[38] = target: ScBbc1
Method: as §1

[39] = target: ScBem1-D1
Method: as §1

[40] = target: ScBzz1-D1
Method: as §1

[41] = target: ScBzz1-D2
Method: as §1

[42] = target: ScCyk3
Method: as §1

[43] = target: ScFus1
Method: as §1

[44] = target: ScHof1
Method: as §1

[45] = target: ScHse1
Method: as §1

[46] = target: ScLsb1
Method: as §1

[47] = target: ScLsb2
Method: as §1

[48] = target: ScLsb3
Method: as §1

[49] = target: ScLsb4
Method: as §1

[50] = target: ScMyo3
Method: as §1

[51] = target: ScMyo5
Method: as §1

[52] = target: ScNbp2
Method: as §1

[53] = target: ScPex13
Method: as §1

[54] = target: ScRvs167
Method: as §1

[55] = target: ScSho1
Method: as §1

[56] = target: ScSla1-D1-D2
Method: as §1

[57] = target: ScSla1-D3
Method: as §1

[58] = target: SpAbp1-D1
Method: as §1

[59] = target: SpBbc1
Method: as §1

[60] = target: SpBzz1-D1
Method: as §1

[61] = target: SpBzz1-D2
Method: as §1

[62] = target: SpCyk3
Method: as §1

[63] = target: SpHof1
Method: as §1

[64] = target: SpHof1-2
Method: as §1

[65] = target: SpHof1-3
Method: as §1

[66] = target: SpHse1
Method: as §1

[67] = target: SpLsb1
Method: as §1

[68] = target: SpLsb4
Method: as §1

[69] = target: SpMyo1
Method: as §1

[70] = target: SpNbp2
Method: as §1

[71] = target: SpPex13
Method: as §1

[72] = target: SpRvs167
Method: as §1

[73] = target: SpSla1-D1-D2
Method: as §1

[74] = target: SpSla1-D3
Method: as §1

GLRRARYKFPGQQKI
SPOT peptide array binding signal intensity [1]: 36.5 | SPOT peptide array binding signal intensity [2]: 30 | SPOT peptide array binding signal intensity [3]: 75 | SPOT peptide array binding signal intensity [4]: 22.5 | SPOT peptide array binding signal intensity [5]: 26 | SPOT peptide array binding signal intensity [6]: 3 | SPOT peptide array binding signal intensity [7]: 230 | SPOT peptide array binding signal intensity [8]: 24.5 | SPOT peptide array binding signal intensity [9]: 283 | SPOT peptide array binding signal intensity [10]: 17.2 | SPOT peptide array binding signal intensity [11]: 32.5 | SPOT peptide array binding signal intensity [12]: 2 | SPOT peptide array binding signal intensity [13]: 55 | SPOT peptide array binding signal intensity [14]: 5.67 | SPOT peptide array binding signal intensity [15]: 22 | SPOT peptide array binding signal intensity [16]: 228 | SPOT peptide array binding signal intensity [17]: 3 | SPOT peptide array binding signal intensity [18]: 388 | SPOT peptide array binding signal intensity [19]: 257 | SPOT peptide array binding signal intensity [20]: 91.5 | SPOT peptide array binding signal intensity [21]: 11 | SPOT peptide array binding signal intensity [22]: 74.5 | SPOT peptide array binding signal intensity [23]: 69 | SPOT peptide array binding signal intensity [24]: 20.5 | SPOT peptide array binding signal intensity [25]: 254 | SPOT peptide array binding signal intensity [26]: 1 | SPOT peptide array binding signal intensity [27]: 11.5 | SPOT peptide array binding signal intensity [28]: 0.5 | SPOT peptide array binding signal intensity [29]: 13 | SPOT peptide array binding signal intensity [30]: 2.5 | SPOT peptide array binding signal intensity [31]: 140 | SPOT peptide array binding signal intensity [32]: 15.2 | SPOT peptide array binding signal intensity [33]: 105 | SPOT peptide array binding signal intensity [34]: 254 | SPOT peptide array binding signal intensity [35]: 75 | SPOT peptide array binding signal intensity [36]: 3 | SPOT peptide array binding signal intensity [37]: 36 | SPOT peptide array binding signal intensity [38]: 19 | SPOT peptide array binding signal intensity [39]: 24 | SPOT peptide array binding signal intensity [40]: 19 | SPOT peptide array binding signal intensity [41]: 22 | SPOT peptide array binding signal intensity [42]: 107 | SPOT peptide array binding signal intensity [43]: 244 | SPOT peptide array binding signal intensity [44]: 1.5 | SPOT peptide array binding signal intensity [45]: 854 | SPOT peptide array binding signal intensity [46]: 8.25 | SPOT peptide array binding signal intensity [47]: 5 | SPOT peptide array binding signal intensity [48]: 63 | SPOT peptide array binding signal intensity [49]: 13 | SPOT peptide array binding signal intensity [50]: 2 | SPOT peptide array binding signal intensity [51]: 4.5 | SPOT peptide array binding signal intensity [52]: 167 | SPOT peptide array binding signal intensity [53]: 8.5 | SPOT peptide array binding signal intensity [54]: 31 | SPOT peptide array binding signal intensity [55]: 296 | SPOT peptide array binding signal intensity [56]: 294 | SPOT peptide array binding signal intensity [57]: 5 | SPOT peptide array binding signal intensity [58]: 196 | SPOT peptide array binding signal intensity [59]: 2 | SPOT peptide array binding signal intensity [60]: 145 | SPOT peptide array binding signal intensity [61]: 0.5 | SPOT peptide array binding signal intensity [62]: 6 | SPOT peptide array binding signal intensity [63]: 180 | SPOT peptide array binding signal intensity [64]: 5 | SPOT peptide array binding signal intensity [65]: 199 | SPOT peptide array binding signal intensity [66]: 268 | SPOT peptide array binding signal intensity [67]: 26 | SPOT peptide array binding signal intensity [68]: 56 | SPOT peptide array binding signal intensity [69]: 1 | SPOT peptide array binding signal intensity [70]: 120 | SPOT peptide array binding signal intensity [71]: 16 | SPOT peptide array binding signal intensity [72]: 12.5 | SPOT peptide array binding signal intensity [73]: 1 | SPOT peptide array binding signal intensity [74]: 13
